# Screening data as filed in PubChem BioAssay.
# In the library only some 3.5% were active in any assay of this set; here they are far more common.
# FBW7 activator: activators of human E3 ligase FBW7 | Q969H0 | hit rate 0.13% among 650,000 | AlphaScreen FBW7–phospho-cyclin E peptide binding, activator screen | normalized activity (activation), % at 26.1 µM; in the data active = normalized activity above about 1.9%;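 note: purified mutant Fbw7 with reduced substrate affinity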
# TEAD-YAP inh: TEAD-YAP interaction inhibition; HEK-TIYL cells, TEAD-Gal4/YAP UAS-luciferase luminescence; inhibition, % at 9.12 µM; hit rate 1.4% among 640,000; AID 1259422; in the data active = inhibition above about 32%;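 note: 0% = median of test compound wells and 100% = reference inhibitor wells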
# MITF primary: human MITF inhibition, primary screen | O75030 | hit rate 0.91% among 650,000 | AlphaScreen MITF homodimerization, bead proximity signal | inhibition, % at 2.6 µM; in the data active = inhibition above about 50%;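 note: 0% = vehicle wells with protein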
# GPR151 activ: activators of human GPR151; activation, % at 11.2 µM; AID 1508602; PathHunter beta-arrestin GPR151 cells, luminescence; hit rate 1% among 650,000; in the data active = activation above about 4.9%;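 note: 0% = median of compound wells and 100% = cells with positive control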
# Target sequence (Q8TDV0 whole entry, looked up): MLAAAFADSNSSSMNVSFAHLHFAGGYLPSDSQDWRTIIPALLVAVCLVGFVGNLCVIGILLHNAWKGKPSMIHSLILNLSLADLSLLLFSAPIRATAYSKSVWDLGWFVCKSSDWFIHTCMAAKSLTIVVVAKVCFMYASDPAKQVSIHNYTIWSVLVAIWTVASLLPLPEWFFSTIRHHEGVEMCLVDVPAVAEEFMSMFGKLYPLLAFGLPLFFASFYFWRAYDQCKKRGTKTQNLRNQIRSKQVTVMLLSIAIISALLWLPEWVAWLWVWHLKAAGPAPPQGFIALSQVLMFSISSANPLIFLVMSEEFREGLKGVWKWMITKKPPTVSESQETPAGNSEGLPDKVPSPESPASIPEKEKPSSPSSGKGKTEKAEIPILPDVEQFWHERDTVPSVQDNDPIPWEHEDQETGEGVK
# MITF confirm: human MITF inhibition, confirmation | shares compounds with MITF primary | AlphaScreen MITF homodimerization, biotin/His-MITF beads | inhibition, % at 2.6 µM | hit rate 16% among 4,700;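 active = inhibition above a cutoff derived from the DMSO control wells, cut at about 28% in these data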;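 note: 0% = MITF dimer wells with DMSO only; inhibitors lower the bead chemiluminescence by keeping MITF from dimerizing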
# AlphaScreen DR: optically interferes with AlphaScreen signal in dose response; AlphaScreen optical interference counterscreen, cell-free; AID 1259373; IC50, µM; shares compounds with MITF primary; hit rate 6% among 480; call rule not given here
# AlphaScreen intf2: optically interferes with AlphaScreen signal; hit rate 7.6% among 4,700; LysRS AlphaScreen counterscreen, signal interference, triplicate; inhibition, % at 2.6 µM; shares compounds with MITF primary;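 active = inhibition above a cutoff derived from the DMSO control wells, cut at about 30% in these data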
# An asterisk follows results filed as active; . = no result shown.
SMILES,FBW7 activator,TEAD-YAP inh,MITF primary,GPR151 activ,MITF confirm,AlphaScreen intf2,others
O=C(NCCNCc1cccs1)c1ccc(F)cc1,0,7,55*,-1,-5,17,
COc1ccc(C)cc1NC(=O)CNCCN1CCOCC1,0,-2,87*,0,12,10,
CCOc1cccc(OCCN2CCNCC2)c1,0,-2,75*,-1,9,-13,
COc1cccc(-c2cc(C(F)(F)F)c3c(n2)oc2onc(N)c23)c1,0,-5,5,1,.,.,
Cc1ccc(/C=C/C(=O)Nc2ccccc2Cl)o1,0,-44,52*,-1,24,26,
O=C(NCCCCN1CCOC(c2ccccc2)C1)c1cccc(Cl)c1 (configuration not stated),0,7,7,0,.,.,
c1coc(CNc2ccc3ncc(-c4ccco4)n3n2)c1,2,0,56*,0,84*,19,AlphaScreen DR=>6.5
CCOC(=O)N1CCN(C(=O)C2CCN(Cc3ccc(OC)c(OC)c3)CC2)CC1,0,2,52*,2,8,22,
N#Cc1c(-c2ccc3c(c2)OCO3)nc(N2CCCCC2)[nH]c1=O,1,2,80*,-1,78*,-7,AlphaScreen DR=>6.5
O=C(Cn1cc([N+](=O)[O-])cn1)Nc1ccccn1,0,2,1,3,.,.,
COC(CNc1cc(-c2ccccn2)nc(-c2ccccn2)n1)OC,-1,22,114*,0,116*,100*,
COc1ccc(OC)c(CN2CCN(Cc3ccco3)CC2)c1,0,-4,79*,1,10,13,
c1ccc(Oc2cccc(CN3CCN(Cc4ccco4)CC3)c2)cc1,0,-4,69*,-1,7,4,
O=c1oc(-c2ccccc2F)nc2sc3c(c12)CCCC3,0,0,8,0,.,.,
Fc1ccc(CN2CCN(Cc3ccccn3)CC2)cc1,0,-52,70*,3,9,16,
O=C(c1ccco1)N1CCN(Cc2ccncc2)CC1,0,-1,82*,-1,7,27,
CCN(C(=O)c1ccccn1)c1nc2c(s1)CCc1oc(C)cc1-2,0,-17,77*,0,37*,77*,
Cc1ccc(S(=O)(=O)N(C)CC(=O)N2CCN(C)CC2)cc1,0,-6,2,1,.,.,
CCCOc1ccc(C(=O)Nc2cccc(-c3nc4ncccc4o3)c2)cc1,0,0,69*,0,13,16,
Fc1ccccc1CN1CCC(N2CCN(c3ccccc3)CC2)CC1,0,-4,53*,-1,2,9,
CC(C)c1ccc(C2CC(c3cccs3)n3ncnc3N2)cc1 (configuration not stated),0,6,3,1,.,.,
CCCS(=O)(=O)N1CCN(Cc2ccc(SC)cc2)CC1,0,13,44,2,.,.,
O=C(c1ccccc1F)N1CCN(Cc2ccccc2C(F)(F)F)CC1,0,-3,58*,-1,1,-9,
CC(C)(C)n1nnnc1C(c1ccc2ncccc2c1)N1CCOCC1 (configuration not stated),0,-28,54*,0,9,5,
COc1cc(=O)n2c(c1C(=O)N1CCCC1)CCN(Cc1cccc(C)c1)CC2,0,1,2,0,.,.,
SMILES,FBW7 activator,TEAD-YAP inh,MITF primary,GPR151 activ,MITF confirm,AlphaScreen intf2,others
c1ccc(CNc2ncnc3c2cnn3-c2ccccc2)cc1,0,12,14,0,.,.,
Cc1cnc(C)c(-c2ccc3c(c2)CC(CNC(=O)CN(C)C)O3)n1 (configuration not stated),0,-10,12,1,.,.,
O=C(c1cccnc1)N1C2C=CC(C2)C1(C(F)(F)F)C(F)(F)F (configuration not stated),0,5,33,-2,.,.,
COc1ccc(NC(=O)N2CCC(CN3CCOCC3)CC2)c(OC)c1,0,-2,9,4,.,.,
O=C(Nc1ccc(O)c(-c2nc3ccccc3s2)c1)c1ccccc1Oc1ccccc1,0,-1,-7,1,.,.,
COc1ccc(OC)c(CN2CCN(S(=O)(=O)c3ccccc3[N+](=O)[O-])CC2)c1,0,-13,37,0,.,.,
Cc1ccccc1CNC(=O)CN(C)c1nnc(N2CCCC2=O)s1,1,-5,11,0,.,.,
O=C(N/N=C/c1cc([N+](=O)[O-])ccc1Cl)c1cc(-c2cccs2)[nH]n1,0,2,13,-1,.,.,
CCN1CCN(Cc2cccc(Oc3ccccc3)c2)CC1,0,3,66*,-1,4,-3,
CC1CCCN(C2CCN(Cc3ccc(Cl)cc3)CC2)C1 (configuration not stated),0,-13,56*,0,6,2,
CCCCCOc1ccc2c(C)c(Cc3ccccc3)c(=O)oc2c1C,0,-6,5,-1,.,.,
CNC(=S)NNC(=O)C(=O)NNC(=S)NC,-1,1,79*,0,11,74*,
CC(C)CC(NC(=O)c1ccccc1)C(=O)OCC(=O)c1ccccc1 (configuration not stated),0,-9,-11,1,.,.,
COc1ccccc1NC(=O)N1CCN(C)CC1,0,8,52*,-1,9,10,
CCN1CCN(CCCCOc2cccc3ccccc23)CC1,0,3,35,0,.,.,
O=C(c1ccc(Cn2c(=S)[nH]c3ccsc3c2=O)cc1)N1CCN(c2ccccc2)CC1,0,-6,5,0,.,.,
COc1ccc2cc(-c3cc(C(=O)OCC(=O)N(C)C)c4ccccc4n3)ccc2c1,0,11,0,1,.,.,
CCC(C)c1ccccc1OCCCCN1CCOCC1 (configuration not stated),0,-2,51*,0,-8,-6,
CCOC(=O)c1sc2nc(SCC(=O)Nc3ccc(OCC)cc3)n(CCc3ccccc3)c(=O)c2c1C,0,-10,-1,1,.,.,
CCOC(=O)N1CCN(C(=O)C2CCN(Cc3ccccc3OC)CC2)CC1,0,-4,54*,-1,2,17,
O=C(Nc1ccc(Br)cc1)/C(=C/c1cccc([N+](=O)[O-])c1)NC(=O)c1ccccc1F,0,2,4,0,.,.,
O=[N+]([O-])c1ccccc1CN1CCN(C2CC3CCC2C3)CC1 (configuration not stated),0,-2,67*,-1,11,11,
O=C(Cn1ncc2ccccc21)N1CCC(Cc2ccccc2)CC1,0,11,8,0,.,.,
Cc1ccc(OCCN2CCOCC2)c(Br)c1,0,-13,64*,2,-4,-1,
